D2 ag-1 = HTS Assay for Allosteric Agonists of the Human D2 Dopamine Receptor: Primary Screen for Agonists; D(2) dopamine receptor (Homo sapiens), P14416; HEK293 T-REx D2 cells, calcium flux agonist mode; activation, % at 2 µM; 340,000 tested, 0.53% active;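 active means activation over 3 SD above normal in the single-dose calcium agonist read, cut at about 30% in these data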; further: 0% is about no effect
Target sequence (P14416 whole entry, looked up): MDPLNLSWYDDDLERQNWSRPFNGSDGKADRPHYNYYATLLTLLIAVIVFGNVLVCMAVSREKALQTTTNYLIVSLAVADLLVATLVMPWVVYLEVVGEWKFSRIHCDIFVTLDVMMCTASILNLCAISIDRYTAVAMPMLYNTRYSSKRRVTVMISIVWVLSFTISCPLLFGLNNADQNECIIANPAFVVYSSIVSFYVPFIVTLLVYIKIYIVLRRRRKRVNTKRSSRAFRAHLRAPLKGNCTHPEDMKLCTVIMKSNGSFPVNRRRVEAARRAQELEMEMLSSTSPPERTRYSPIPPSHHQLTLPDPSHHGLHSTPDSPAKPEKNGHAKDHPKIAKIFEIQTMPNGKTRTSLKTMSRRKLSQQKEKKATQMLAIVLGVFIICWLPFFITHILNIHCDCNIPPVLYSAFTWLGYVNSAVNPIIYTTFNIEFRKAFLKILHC
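Calcium-flux readout, 1 cycle/sec over 180 s following compound pin transfer, in inducible HEK293 Trex D2 cells (force-coupled); dopamine controls included. Positive calcium responses during this window marked compounds as potential agonists.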
LDHA block = qHTS assay for inhibitors of human lactate dehydrogenase | L-lactate dehydrogenase A chain (Homo sapiens), P00338 | 480,000 tested, 0.15% active | purified LDHA, NADH/diaphorase-resazurin fluorescence; active compounds read low | AID 1347041, 2019 | activity change, % (values are at about 110 or 230 µM); in the data active means activity change below about -30%; inconclusive means mostly about -25% to -30%;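 further: plate controls were DMSO wells for no effect and wells without enzyme for full effect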
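Human LDH5 at 2 nM final in Tris HCl pH 7.4 with 0.06 mM NADH and 0.2 mM pyruvate, reacted 5 minutes at room temperature. Remaining NADH coupled via diaphorase/resazurin; resorufin fluorescence read at 0 and 20 minutes, normalized to enzyme-free and DMSO wells.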
D2 PAM-1 = HTS Assay for Positive Allosteric Modulators of the Human D2 Dopamine Receptor: Primary Screen for Potentiators | D(2) dopamine receptor (Homo sapiens), P14416 | HEK293 T-REx D2, calcium flux, EC20 dopamine potentiation | potentiation, % at 10 µM | 340,000 tested, 0.34% active | AID 485347, 2010;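 active means potentiation over 3 SD above the plate norm, cut at about 30% in these data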; further: 0% is about no effect
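Potentiation of an EC20 dopamine calcium response is measured in a force-coupled, tetracycline-inducible Hek293 Trex D2 line. Compound-only kinetic reads over 180 s flag agonists before dopamine addition.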
D2 ag-2 = Beta-Arrestin HTS for Positive Allosteric Modulators of the Human D2 Dopamine Receptor: Agonists. AID 624465, 2012. 360,000 tested, 0.084% active. D(2) dopamine receptor (Homo sapiens), P14416. DiscoveRx PathHunter D2 beta-arrestin, luminescence, 90 min; 100% = 57 uM dopamine signal. activation, % (test concentration not listed); in the data active means activation above about 40%; inconclusive means between about 15% and that limit
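DiscoveRx PathHunter D2 beta-arrestin cells (2,100/well) attached overnight, then compound-stimulated 90 min at 37 C in HBSS/10 mM HEPES/0.1% Tween-20 buffer; beta-galactosidase complementation read by luminescence after 1 h at ambient temperature. Dopamine 57 uM final (EC100) as control.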
D2 antag = HTS Assay for Allosteric Antagonists of the Human D2 Dopamine Receptor: Primary Screen for Antagonists | 340,000 tested, 2% active | inhibition, % at 10 µM | HEK293 TREx D2 cells, calcium flux, dopamine EC80 | D(2) dopamine receptor (Homo sapiens), P14416 | AID 485344, 2010; in the data active means inhibition above about 30%; inactive means below that, where a call was filed; further: 0% is about no effect
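Inhibition of EC80 dopamine-driven calcium flux, recorded kinetically, defines activity here; cells are a tetracycline-induced HEK293 T-REx line expressing force-coupled D2.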
D2 PAM-2 = Beta-Arrestin HTS for Positive Allosteric Modulators of the Human D2 Dopamine Receptor: Potentiators; D(2) dopamine receptor (Homo sapiens), P14416; DiscoveRx D2 beta-arrestin cells, luminescence, 90 min; 100% = 57 uM dopamine signal; potentiation, % (concentration not given with the values); 360,000 tested, 0.23% active; in the data active means potentiation above about 50%; inconclusive means mostly about 30% to 49%
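PathHunter beta-arrestin assay in DiscoveRx D2 cells. Compounds were added with an EC20 of dopamine (50 nM final) for 90 min at 37 deg C. Luminescence was read 1 h after detection reagent, with 57 uM dopamine as the EC100 control.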
* marks the source's active call; other numbers are inactive results; ? = inconclusive; / = no result shown. Compounds with a hit are over-represented: about 2.1% of the library has one in this group of screens.

SMILES | D2 ag-1 | LDHA block | D2 PAM-1 | D2 ag-2 | D2 antag | D2 PAM-2
O=S(=O)(c1ccc(Cl)cc1)N1CCCC(c2nc(-c3ccc(F)cc3)no2)C1 (stereo not given) | 0.3 | -2.8 | -3.1 | 0.4 | 51.5* | -1.1
Cc1ccc(C(=O)NCCc2csc(C)n2)cc1 | 0.1 | 2.5 | 1.7 | -7.1 | 42.7* | -1.8
O=C1C(c2ccccc2)=S=C2c3ccccc3-c3ccccc3N12 | / | -12.8 | / | / | / | /
Cc1ccc(NC(=O)CCNC(=O)c2ccco2)cc1Cl | -0.4 | -5.5 | -1.0 | -4.3 | 35.9* | -5.0
Clc1ccc(-n2ncc3c(NC4CCCCCC4)ncnc32)cc1 | / | 2.5 | / | / | / | /
O=C1NCCN1Cc1ccc(Cl)cc1 | 0.4 | -15.2 | 48.9* | 0.5 | -12.7 | -7.5
O=C(NCc1ccccc1)c1ccc(CSc2nc3cccnc3n2Cc2ccccc2F)cc1 | / | -33.2* | 1.2 | / | / | /
Fc1ccc(NC(=S)NC2CCCCCC2)cc1 | / | 4.8 | / | / | / | /
O=C(CN1CCN(c2ccc(F)cc2)CC1)NCC1CCCO1 (stereo not given) | 0.0 | 2.5 | 5.1 | 0.0 | -7.5 | -12.0
Cc1ccc2nc(C)cc(Nc3ccc(C)c(C)c3)c2c1 | / | 1.8 | / | / | / | /
CC1CCCN(Cc2ccc(OCc3ccccc3)cc2)C1 (stereo not given) | -0.6 | 1.9 | -13.9 | 0.1 | 46.3* | -34.6
Cc1ccc(N=C(NO)c2nonc2N)c(C)c1 | 0.6 | -1.2 | -3.8 | -0.2 | 8.5 | -1.6
C=C(C)COc1ccccc1N | / | 1.4 | / | / | / | /
O=C(c1ccccc1)N(Cc1ccco1)C1CCS(=O)(=O)C1 (stereo not given) | 4.1 | 0.0 | 2.1 | -2.5 | 37.4* | -9.0
CC(=O)c1c(C)oc2c1C(=O)c1ccccc1C2=O | -0.1 | 23.7 | -21.0 | 1.9 | 0.9 | 12.8
O=S(=O)(NCCc1ncc2ccccn12)c1ccc(Br)cc1 | / | -2.8 | / | / | / | /
Cc1ccc(-c2cc(C(=O)OCC(=O)N3CCCC3=O)c3ccccc3n2)o1 | / | -18.0 | / | / | / | /
CCCCC(=O)N(C)c1c(CC)nc2c(OCC(=O)N3CCOCC3)cccn12 | / | -37.3* | / | -2.2 | / | -1.4
O=C(CC1SC(N2CCOCC2)=NC1=O)Nc1ccc(Cl)cc1 (stereo not given) | 0.2 | -8.4 | -24.8 | -4.2 | 58.2* | -37.8
COc1ccc(C2CC(O)(c3ccccc3)Oc3c(C)ccc(C)c32)cc1 (stereo not given) | 0.6 | 0.3 | 20.8 | -3.6 | 3.7 | -3.2
FC(F)Oc1ccc(NC(=S)NC2CCCCCCC2)cc1 | 2.4 | -6.9 | 15.2 | -3.5 | 33.3* | 2.1
O=C1C=C(c2cccs2)C[C@H](c2ccccc2)[C@H]1n1nnc([N+](=O)[O-])n1 | -1.0 | 13.6 | 7.2 | ? | -10.2 | 92.2*
CC(C)(O[C@@H]1O[C@H](CO)[C@@H](O)[C@H](O)[C@H]1O)[C@H]1Cc2cc3ccc(=O)oc3cc2O1 | 1.5 | -3.4 | -7.3 | -3.9 | -10.1 | -4.9
C#CCCOc1ccc(C(=O)c2ccc(-c3no[n+]([O-])c3C#N)cc2)cc1 | / | -11.6 | / | / | / | /
CN(C)CCOCCOc1ccc(Cl)cc1Br | 0.5 | -17.8 | -31.3 | -5.3 | 18.6 | -27.9
CCN(CC)C(=O)Cn1c(=O)n(CC(=O)N2CCCCC2)c(=O)c2sccc21 | 0.4 | -0.9 | -1.4 | -2.4 | 33.0* | 6.2
CCc1c(C(C)S(=O)(=O)c2ccccc2)[nH]c(=O)n1CC (stereo not given) | -0.1 | -3.6 | -16.7 | -2.9 | 34.6* | 0.1
Cn1c(SCC(=O)NCCNC(=O)CSc2nnc(C(F)(F)F)n2C)nnc1C(F)(F)F | -0.2 | -4.3 | -15.6 | -0.7 | 32.6* | -13.6
